Data published in PubChem BioAssay AID720519 (National Center for Advancing Translational Sciences (NCATS), 2013).
Records with an inconclusive call do not appear. Where a call stands in place of a potency, no number is given. Calls of active or inactive are those of the source. Calls come from the whole dose curve; as a rule, active = well fitted activation curve with a large enough effect; inconclusive = small, poorly fitted or top-dose-only effect; inactive = flat fitted curve, though single readings scatter.

Test: qHTS for Inhibitors of Cell Surface uPA Generation: Confirmatory Assay for Cherry-picked Compounds
Settings: cell surface uPA activity generation, qHTS confirmation; series mostly up to 115 µM
How it was run: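 RAW 264.7 cells at 4000/well, incubated overnight, then treated with compounds. After 24 h at 37 C, viability was read by ATPlite luminescence. An increase in signal indicates blocked uPA-dependent LF entry.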
Potency is the fitted concentration of half-maximal effect.

| SMILES | Potency |
| --- | --- |
| COc1ccc(CNCCC2(C(C)C)CCOC(C)(C)C2)cc1 (centres undefined) | inactive |
| O=S(=O)(NCC(c1cccnc1)N1CCOCC1)c1ccccc1 (centres undefined) | inactive |
| COc1cccc2c1Oc1ncccc1N(C(=O)CCC(=O)NCc1ccc(C)cc1)C2 | inactive |
| CC(=O)NCCc1cnc[nH]1 | inactive |
| COc1ccccc1NS(=O)(=O)c1cc(NC(=O)CCc2nc3ccccc3c(=O)[nH]2)ccc1C | inactive |
| CN(C)S(=O)(=O)c1ccc(NC(=O)COC(=O)CC2CC3CCC2C3)cc1 (centres undefined) | inactive |
| CCCCn1c(N)c(N(Cc2ccccc2OC)C(=O)COc2ccc(C)cc2)c(=O)[nH]c1=O | inactive |
| CCCCn1c(SCC(=O)Nc2cc(C(F)(F)F)ccc2Cl)nnc1C(CC)N(C)C (centres undefined) | 52.1 µM (active) |
| COc1ccc2[nH]cc(S(=O)(=O)c3ccc(C(C)C)cc3)c(=O)c2c1 | inactive |
| O=C(Cc1ccccc1)Nc1ccc(NC(=O)c2ccccc2)c(Cl)c1 | inactive |
| O=C(NCc1ccc2c(c1)OCO2)c1ccccn1 | inactive |
| NC(=O)CC[C@H](NC(=O)c1ccc(F)cc1)C(=O)OCC(=O)Nc1c(F)c(F)c(F)c(F)c1F | inactive |
| CC(=O)c1ccc(NC(=O)CN2CCN(c3ccccc3)CC2)cc1 | inactive |
| Cc1ccc(-n2cccc2C(=O)NS(=O)(=O)c2ccc(C)cc2)cc1 | inactive |
| Cc1ccccc1OCCC(=O)NNC(=O)c1ccccc1F | inactive |
| COc1ccc(C(=O)N[C@H](C(=O)NCc2cccs2)C(C)C)cc1 | inactive |
| O=C(NC[C@H]1CCCO1)c1cccc2c1C(=O)c1ccc(-c3ccc(F)cc3OCc3ccccc3)cc1S2(=O)=O | inactive |
| Cc1cc(OC(C)C(=O)NCc2ccccn2)c2c(C)cc(=O)oc2c1 (centres undefined) | inactive |
| Cc1ccnc(NC(=O)CCNS(=O)(=O)c2ccc(C)c(C)c2)c1 | inactive |
| CC(=O)[C@@]1(O)[C@H](C)CC2C3CC=C4CC(OP(=O)(O)O)CC[C@]4(C)C3CC[C@@]21C (some centres undefined) | inactive |

| SMILES | Potency |
| --- | --- |
| CCOc1ccccc1N(CC(=O)Nc1ccc(OC)cc1)S(=O)(=O)c1ccccc1 | inactive |
| CCCOC(=O)CSC1=C(C#N)C(c2ccccc2Cl)CC(=O)N1 (centres undefined) | inactive |
| CCOC(=O)c1c(NC(=S)NC)sc2c1CCCC2 | inactive |
| CCC(C)C(NC(=O)c1ccccc1)C(=O)Nc1ccc(S(=O)(=O)Nc2cc(C)nc(C)n2)cc1 (centres undefined) | inactive |
| CCNc1nc(Nc2ccc(C)c(Cl)c2)c2cnn(C)c2n1 | inactive |
| COc1ccc(NS(=O)(=O)c2cc3c(cc2C)NC(=O)CO3)c(OC)c1 | inactive |
| C=CCn1c(=O)c(C(=O)NCCc2ccc(Cl)cc2)c(O)c2cc(OC)c(OC)cc21 | inactive |
| C=CCOC(=O)C1=C(C)NC(C)=C(C(=O)OCC=C)C1c1cn(-c2ccccc2)nc1-c1ccco1 | inactive |
| CC(C)(C)OC(=O)C[C@@H]1C/C=C\C[C@@H](CC(=O)N(CCO)Cc2ccccc2)C(=O)N[C@H](Cc2c[nH]c3ccccc23)COC1=O | inactive |
| COc1ncnc(NS(=O)(=O)c2ccc(N)cc2)c1OC | inactive |
| Cc1cc(=O)[nH]c2c(C)cc(S(=O)(=O)Nc3ccc(O)cc3)cc12 | inactive |
| CCOC(=O)C1(CC2CCCCO2)CCN(Cc2nccn2-c2cccc(C)c2)CC1 (centres undefined) | inactive |
| Cc1nn(C)c(C)c1S(=O)(=O)N1CCC(C(=O)NC2CCCCCC2)CC1 | inactive |
| CN(C)S(=O)(=O)c1cccc(C(=O)OCC(=O)NCc2ccc3c(c2)OCO3)c1 | inactive |
| C[C@@H]1O[C@@H](O[C@@H]2C(=O)c3c(O)cc(O)cc3O[C@H]2c2ccc(O)c(O)c2)[C@H](O)[C@H](O)[C@H]1O | inactive |
| Cc1nc(SCc2nc3ccccc3[nH]2)c2oc3cc([N+](=O)[O-])ccc3c2n1 | inactive |
| Oc1ccc(/C=N/Nc2cccc(Cl)n2)c(O)c1 | inactive |
| Cc1ccc(-c2cc(C(=O)NCC3CCCO3)no2)cc1 (centres undefined) | inactive |
| CCCn1nnc(NC(=S)NC(=O)c2ccccc2OC)n1 | inactive |
